Records with an inconclusive call do not appear. Where a call stands in place of a potency, no number is given. Active and inactive are the calls of the source. The call rests on the fitted dose curve; in most records, active means well fitted cell-killing curve with a large enough effect; inconclusive means small, poorly fitted or top-dose-only effect, or effect the other way; inactive means no such curve, though single readings can be large or run the other way.
Assay: Quantitative High-Throughput drug screen in 47 multiple myeloma cell lines against the NCATS MIPE library collection: L363_DSMZ cell viability assay (AID 1918984); further: nearly all actives have a fitted effect of over 40% in size
Settings: L363 myeloma viability, CellTiter-Glo ATP luminescence, 48 h; series mostly up to 45.8 µM
Summary of the method: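 ATP-based CellTiter-Glo luminescence after 48 h drug exposure (37 °C, 5% CO2) of 500 myeloma cells per well. DMSO-only wells set 100% viability, media-only wells 0%; MIPE 4.0 library added by pin tool.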

| SMILES | Potency |
| --- | --- |
| CN(C)c1nc(N(C)C)nc(N(C)C)n1 | inactive |
| C[C@](N)(Cc1ccc(O)c(O)c1)C(=O)O | inactive |
| CN1C(C(=O)Nc2ccccn2)=C(O)c2ccccc2S1(=O)=O | inactive |
| CN(CCOc1ccc(NS(C)(=O)=O)cc1)CCc1ccc(NS(C)(=O)=O)cc1 | inactive |
| Clc1ccc(C(c2ccccc2Cl)C(Cl)Cl)cc1 (stereo not given) | inactive |
| CN1C2CCC1CC(OC(=O)C(CO)c1ccccc1)C2 (stereo not given) | inactive |
| O=C(c1ccc(F)cc1)C1CCN(CCn2c(=O)[nH]c3ccccc3c2=O)CC1 | inactive |
| COc1ccccc1OCC(O)CN1CCN(CC(=O)Nc2c(C)cccc2C)CC1 (stereo not given) | inactive |
| NS(=O)(=O)c1cc2c(cc1Cl)NCNS2(=O)=O | inactive |
| O=C(C1CCCCC1)N1CC(=O)N2CCc3ccccc3C2C1 (stereo not given) | inactive |
| COc1ccc(C2CNC(=O)C2)cc1OC1CCCC1 (stereo not given) | inactive |
| COc1cc2c(c(OC)c1OC)-c1ccc(OC)c(=O)cc1[C@@H](NC(C)=O)CC2 | inactive |
| COc1cc2nc(N3CCN(C(=O)C4COc5ccccc5O4)CC3)nc(N)c2cc1OC (stereo not given) | inactive |
| NC(CO)C(=O)NNCc1ccc(O)c(O)c1O (stereo not given) | inactive |
| CC(C)(C)C(=O)Oc1ccc(S(=O)(=O)Nc2ccccc2C(=O)NCC(=O)O)cc1 | inactive |

Reference: PubChem BioAssay (NCATS)
